{"source": "PubChem BioAssay", "data": [{"tested_on": "Human papillomavirus type 1a protein E7 (residues 44-93)", "experiment": "small molecules binding HPV E7 44-93 – biochemical, small-molecule microarray, residues 44-93, 635 nm fluorescence, primary screen (AID 1108);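 note: E7 fragment applied at 1 µg/mL in TBST for 1 h at 4 C; score combines spot fluorescence with its signal to noise ratio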", "details": "fluorescence 635 nm, higher = more signal", "values": [{"smiles": "O=C1[C@H]2C=C(Br)[C@H](C[C@@H]2c2ccccc2)[C@@]12CO2", "composite z-score": 0.235}, {"smiles": "COc1ccc(C#Cc2ccc3c(c2)[C@]2(C(=O)N3)[C@H](c3ccccc3OCCO)N3[C@H](c4ccccc4)[C@H](c4ccccc4)OC(=O)[C@H]3[C@@H]2C(=O)O)cc1", "composite z-score": 1.42}, {"smiles": "O=C1O[C@H](c2ccccc2)[C@H](c2ccccc2)N2[C@H]1[C@@H](C(=O)N1CCN(c3ncccn3)CC1)[C@]1(C(=O)Nc3ccc(C#CC4=CCCCC4)cc31)[C@H]2c1ccc(O)cc1", "composite z-score": 1.41}, {"smiles": "C=CC[C@@]1(C(N)=O)N=C(c2ccc(OCCCO)cc2)O[C@@H]1c1ccccc1CN=[N+]=[N-]", "composite z-score": 1.39}, {"smiles": "COC(=O)[C@@]1(Cc2ccccc2)[C@H]2c3cc(C(=O)N4CCCC4)n(Cc4nc5ccccc5[nH]4)c3C[C@H]2CN1C(=O)c1ccccc1", "composite z-score": 1.43}, {"smiles": "O=C1O[C@H](c2ccccc2)[C@H](c2ccccc2)N2[C@H]1[C@@H](C(=O)O)[C@]1(C(=O)Nc3ccc(C#CC4=CCCCC4)cc31)[C@H]2c1ccccc1OCCO", "composite z-score": -0.65}, {"smiles": "COCCOC(=O)N1C(=O)[C@@]2(c3cc(C#Cc4ccc(OC)cc4)ccc31)[C@H](c1ccccc1OCCO)N1[C@H](c3ccccc3)[C@H](c3ccccc3)OC(=O)[C@H]1[C@@H]2C(=O)N1CCN(c2ncccn2)CC1", "composite z-score": 1.18}, {"smiles": "C=C/C=C/[C@H]1C(=C)CN([C@@H](Cc2ccccc2)C(=O)OC)[C@@H]1[C@H](O)Cc1ccccc1", "composite z-score": -0.784}, {"smiles": "C=CCOC(=O)[C@H]1[C@@H]2C(=O)O[C@@H](c3ccccc3)[C@@H](c3ccccc3)N2[C@@H](c2ccc(OCCOC(=O)[C@@H]3C[C@@H]4C(=O)N[C@@H](CCCC[N+](C)(C)C)C(=O)N4[C@@H]3c3ccc(O)cc3)cc2)[C@]12C(=O)Nc1ccccc12", "composite z-score": 1.26}, {"smiles": "C[C@@H]1ON(c2cccc(C(=O)OC(C)(C)C)c2)[C@H](c2ccc(Br)cc2)[C@H]1C(=O)N1C(=O)OC[C@H]1Cc1ccccc1", "composite z-score": 1.16}, {"smiles": "O=C1C2C=CC(C(O)c3ccc(F)cc3)N(Nc3ccccc3F)C2C(=O)N1c1ccccc1", "note": "(stereo not given)", "composite z-score": 1.18}, {"smiles": "COc1ccc(CCN2C(=O)[C@@]3(Cc4ccccc42)c2ccccc2C(=O)N(Cc2ccccc2C(F)(F)F)[C@H]3c2ccc(CO)cc2)cc1", "composite z-score": 0.291}, {"smiles": "COC(=O)[C@@]1(Cc2ccc(OC)cc2)[C@H]2c3cc(C(=O)N4CCCC4)n(Cc4ccsc4Br)c3C[C@H]2CN1C(=O)c1ccccc1", "composite z-score": 1.27}, {"smiles": "O=C1NC(=O)C2C1C=CC(C(O)Cc1ccccc1)N2Nc1ccc(Cl)cc1Cl", "note": "(stereo not given)", "composite z-score": -1.97}, {"smiles": "COC(=O)[C@@]1(Cc2ccccc2)[C@H]2c3cc(C(=O)N4CCCC4)n(CC4CC4)c3C[C@H]2CN1C(=O)c1ccccc1", "composite z-score": 1.39}, {"smiles": "COC(=O)[C@@]1(Cc2ccc(F)cc2)[C@H]2c3cc(C(=O)N4CCCC4)n(Cc4ccc(C)o4)c3C[C@H]2CN1C(=O)c1ccccc1", "composite z-score": 1.4}, {"smiles": "COc1cc2c(cc1OC)CN(C(=O)[C@H]1[C@@H]3C(=O)O[C@@H](c4ccccc4)[C@@H](c4ccccc4)N3[C@@H](c3ccc(O)cc3)[C@]13C(=O)Nc1ccc(C#CC4=CCCCC4)cc13)CC2", "composite z-score": 0.282}, {"smiles": "[N-]=[N+]=Nc1ccccc1[C@H]1OC(c2ccc(OCCCO)cc2)=N[C@@]1(Cc1ccccc1)C(=O)O", "composite z-score": 1.46}, {"smiles": "CC(C)N1C(=O)[C@@]2(Cc3ccccc31)c1ccccc1C(=O)N(C1CCCCC1)[C@H]2c1ccc(CO)cc1", "composite z-score": 0.683}, {"smiles": "CCOC(=O)[C@H]1C/C=C/C[C@H](C(=O)OCC)C(=O)O[C@H]2[C@@H](OC)O[C@H](CO)[C@@H](OC(=O)Nc3ccc(C#N)cc3)[C@@H]2OC1=O", "composite z-score": -0.324}, {"smiles": "CCCC=C(CCC)[C@@H](NS(=O)(=O)c1cccs1)c1ccc(C(=O)OC)cc1", "composite z-score": 1.37}, {"smiles": "COC(=O)[C@@]1(Cc2ccc(F)cc2)[C@H]2c3cc(C(=O)N(C)C)n(Cc4nc5ccccc5[nH]4)c3C[C@H]2CN1C(=O)c1ccccc1", "composite z-score": 1.32}, {"smiles": "CC(C)(C)OC(=O)CC[C@@]1(C(=O)NCC(O)CO)N=C(c2ccc(OCCCO)cc2)O[C@@H]1c1ccccc1N=[N+]=[N-]", "note": "(stereo not given in full)", "composite z-score": 1.47}, {"smiles": "CCOc1cc(C(O)C2C=CC3C(=O)N(c4ccccc4)C(=O)C3N2Nc2ccccc2)ccc1O", "note": "(stereo not given)", "composite z-score": 1.31}, {"smiles": "CN1C(=O)C2C=CC(C(O)Cc3ccccc3)N(Nc3ccccc3)C2C1=O", "note": "(stereo not given)", "composite z-score": 0.343}, {"smiles": "COC(=O)C(CC#Cc1ccc2c(c1)[C@]1(C(=O)N2)[C@H](c2ccc(O)cc2)N2[C@H](c3ccccc3)[C@H](c3ccccc3)OC(=O)[C@H]2[C@@H]1C(=O)Nc1nc2ccccc2s1)C(=O)OC", "composite z-score": 1.39}, {"smiles": "COc1ccc(C(=O)Nc2ccc(CN3C(=O)[C@@]4(O[C@@H](CCO)[C@H]([Si](C)(C)c5ccc(OC)cc5)[C@H]4C)c4ccccc43)cc2)cc1", "composite z-score": 0.908}, {"smiles": "COCCOC(=O)N1C(=O)[C@@]2(c3cc(C#Cc4ccc(OC)cc4)ccc31)[C@H](C(=O)N1CCCCCCC1)[C@H]1C(=O)O[C@H](c3ccccc3)[C@H](c3ccccc3)N1[C@@H]2c1ccc(OCCO)cc1", "composite z-score": 0.114}, {"smiles": "O=C1O[C@H](c2ccccc2)[C@H](c2ccccc2)N2[C@H]1[C@@H](C(=O)O)[C@]1(C(=O)Nc3ccc(C#CCCO)cc31)[C@H]2c1ccc(O)cc1", "composite z-score": -0.038}, {"smiles": "CC(C)(C)C(=O)N[C@@H](c1ccc(Cl)cc1)[C@]1(C)C[C@H]1C1CCCCC1", "composite z-score": 1.19}, {"smiles": "O=C(NCc1ccccc1)[C@@]1(Cc2ccccc2)N=C(c2ccc(OCCCO)cc2)O[C@H]1c1ccccc1", "composite z-score": 1.11}, {"smiles": "CC(C)(C)OC(=O)CC[C@@]12N=C(c3ccc(OCCCO)cc3)O[C@@H]1c1ccccc1N(CCS(=O)(=O)c1ccccc1)C2=O", "composite z-score": 1.08}, {"smiles": "[N-]=[N+]=NCc1ccccc1[C@@H]1OC(c2ccc(OCCCO)cc2)=N[C@]1(Cc1ccccc1N=[N+]=[N-])C(=O)N1CCOCC1", "composite z-score": 0.841}, {"smiles": "COCCOC(=O)N1C(=O)[C@@]2(c3cc(C#CC4(O)CCCCCC4)ccc31)[C@H](c1ccc(O)cc1)N1[C@H](c3ccccc3)[C@H](c3ccccc3)OC(=O)[C@H]1[C@@H]2C(=O)Nc1nc2ccccc2s1", "composite z-score": 1.36}, {"smiles": "COCCOC(=O)N1C(=O)[C@@]2(c3cc(C#CC4=CCCCC4)ccc31)[C@H](C(=O)N1CCc3cc(OC)c(OC)cc3C1)[C@H]1C(=O)O[C@H](c3ccccc3)[C@H](c3ccccc3)N1[C@@H]2c1ccc(OCCO)cc1", "composite z-score": 1.07}]}]}
